The values below come from the supplement of paper PMC10105736.
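Also: HEK293T cells with Epo stimulation, STAT-responsive firefly luciferase reporter, fold induction versus unstimulated cells divided by the larger fold induction of two negative controls lacking either bait or prey.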

Sequence of cpa (chain, as listed by the source): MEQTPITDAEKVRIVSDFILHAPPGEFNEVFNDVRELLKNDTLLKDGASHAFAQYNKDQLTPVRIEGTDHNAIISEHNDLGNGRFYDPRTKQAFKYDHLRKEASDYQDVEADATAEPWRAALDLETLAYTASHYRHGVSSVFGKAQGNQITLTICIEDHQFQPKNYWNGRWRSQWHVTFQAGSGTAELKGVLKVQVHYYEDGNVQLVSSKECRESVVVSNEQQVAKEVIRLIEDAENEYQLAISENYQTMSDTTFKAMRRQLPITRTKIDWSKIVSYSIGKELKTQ

The first test relates to cpb. As to the kind of experiment: MAPPIT interaction score (arbitrary units); higher = stronger binary interaction signal, active = hit call of the paper. The settings on record: MAPPIT configuration: N-C; pair source set: Lit-BM-16. As for the experimental part:
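MAPPIT in HEK293T cells: Drosophila bait and prey ORFs (from the FlyBi ORF collection) were co-transfected in quadruplicate, with two wells stimulated by erythropoietin. Interaction-dependent JAK-STAT activation was read out with a STAT-responsive firefly luciferase reporter. Positive calls use the 99th percentile of random reference set (RRS) scores within each batch […]. Batches Dvs01 and Dvs02 used the N-N configuration and Dvs04 the N-C configuration. Pairs come from FlyBi screens, CuraGen, DPiM, Finley Y2H, Lit-BM-16, Lit-BS-16 and RRS.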
For the substance cpa, the MAPPIT interaction score is 4.39 (active).

The same test, now with this note: MAPPIT configuration: N-N; pair source set: Lit-BM-16.
As for cpa, the MAPPIT interaction score is 6.04 (active).
